Source: PubChem BioAssay
For part of these data: Measured potencies and affinities stand elsewhere. Active and inactive are the calls of the source. Unless noted, the rule behind the calls is not given here.

What was measured:
[1] = target: Cell division control protein 42 homolog (Homo sapiens) (UniProt P60953); experiment: activated mutant Cdc42 GTP-binding inhibitors, dose response, biochemical, multiplex bead flow cytometry, Bodipy-FL-GTP (AID 1333;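 active = fitted half-maximal concentration within the tested dose range, moderate curve steepness, a statistically real signal drop, and little compound fluorescence or tag-binding interference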)
[2] = target: Cell division control protein 42 homolog (Homo sapiens) (UniProt P60953); experiment: wildtype Cdc42 GTP-binding inhibitors, dose response, biochemical, multiplex bead flow cytometry, Bodipy-FL-GTP (AID 1334;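 active = fitted half-maximal concentration within the tested range, moderate curve steepness, significant signal drop, and little compound fluorescence or bead-linkage interference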); settings: bead-based flow cytometry, Bodipy-FL-GTP binding to GST-Cdc42; at 100 µM (top of the series) unless noted
[3] = target: GTPase HRas (Homo sapiens) (UniProt P01112); experiment: inhibitors of GTP binding to wildtype Ras, dose response, biochemical, multiplex bead flow cytometry (AID 1335;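 active = fitted half-maximal concentration within 10 nM to 100 µM, steepness 0.5 to 2, significant signal drop, low assay interference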); settings: bead-based flow cytometry, Bodipy-GTP binding to GST-Ras; at 100 µM (top of the series) unless noted
[4] = test system: Ras-related protein Rab-7a (dog), GTP binding; experiment: Rab7 GTP binding inhibitors, potency, dose response, biochemical, wildtype, multiplex bead flow cytometry (AID 1336)
[5] = target: Ras-related C3 botulinum toxin substrate 1 (Homo sapiens) (UniProt P63000); experiment: wildtype Rac1 GTP binding inhibitors, dose response, biochemical, multiplex bead flow cytometry (AID 1340;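 active = dose curve with midpoint inside tested range, moderate steepness, plateau gap beyond fit error, low compound glow and bead-link interference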); settings: GST-Rac1 beads, Bodipy-FL-GTP binding; at 100 µM (top of the series) unless noted
[6] = target: GTPase HRas (Homo sapiens) (UniProt P01112); experiment: activated Ras mutant GTP binding inhibitors, dose response, biochemical, multiplex bead flow cytometry (AID 1341;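 active = dose-response curve with midpoint inside the tested range, moderate steepness, significant amplitude and little compound fluorescence or bead-attachment interference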;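 note: GST-tagged constitutively activated Ras mutant immobilized on beads and multiplexed with other GTPases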)

Sequence of GTPase HRas (Homo sapiens) (P01112 whole entry, looked up): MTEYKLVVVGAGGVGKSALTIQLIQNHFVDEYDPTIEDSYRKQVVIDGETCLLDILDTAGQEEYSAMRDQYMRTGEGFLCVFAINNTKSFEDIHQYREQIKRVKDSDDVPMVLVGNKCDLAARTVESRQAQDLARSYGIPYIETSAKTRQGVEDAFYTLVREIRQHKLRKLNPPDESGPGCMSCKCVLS
Sequence of Cell division control protein 42 homolog (Homo sapiens) (P60953 whole entry, looked up): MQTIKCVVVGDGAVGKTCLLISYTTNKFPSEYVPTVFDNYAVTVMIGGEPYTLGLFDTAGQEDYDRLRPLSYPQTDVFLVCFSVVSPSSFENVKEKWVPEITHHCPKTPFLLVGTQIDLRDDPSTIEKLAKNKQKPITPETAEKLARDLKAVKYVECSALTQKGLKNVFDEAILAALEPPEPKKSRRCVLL

Row | Compound | outcome [1] | fluorescence, percent of control (lower = inhibition) [2] | GTP binding, percent of control [3] | outcome [4] | GTP binding signal, raw median fluorescence (lower = inhibition) (MCF (arbitrary fluorescence units)) [5] | outcome [6]
1 | CCOC(=O)c1c(CSc2ccccc2)n(C)c2cc(Br)c(OCC(O)CNC(CO)(CO)CO)cc12 (stereo not given) | inactive | 94.1% | 147% | inactive | 320 | inactive
2 | CCCCn1c(O)c(/C=C/C=C/C=Nc2ccccc2)sc1=S | inactive | 29.8% | 68.3% | inactive | 216 | inactive
3 | CCOC(=O)CCCCC(=O)c1[nH]c(=O)[nH]c1CSc1nnc2c3cc(Br)ccc3n(C)c2n1 | inactive | 34.4% | 80.3% | inactive | 167 | inactive
4 | Cc1nc2c(ccc3nc(NC(=O)c4ccc(S(=O)(=O)N(C)C)cc4)sc32)s1 | inactive | 79.8% | 151% | inactive | 159 | inactive
5 | COc1ccc(N(CC(=O)Nc2cccc(C)c2C)S(=O)(=O)c2c(C)n[nH]c2C)cc1 | inactive | 33.4% | 74.3% | inactive | 170 | inactive
6 | O=C(N/N=C/c1ccc(-c2ccccc2[N+](=O)[O-])o1)c1cncc(Br)c1 | inactive | 44.2% | 55.2% | inactive | 150 | inactive
7 | Cc1ccc(CSc2nnc(-c3ccccc3N)c(=O)[nH]2)cc1 | inactive | 34.1% | 80.1% | inactive | 259 | inactive
8 | CC(=O)N1C(=O)/C(=C2\SC(=S)N(NC(=O)c3ccc(O)cc3)C2=O)c2ccccc21 | inactive | 31.6% | 70.8% | inactive | 155 | inactive
9 | Cc1c(C=O)c2ccccn2c1C(=O)c1cccc([N+](=O)[O-])c1 | inactive | 31.4% | 76.8% | inactive | 242 | inactive
10 | CC(C)Nc1nnc(SCC(=O)Nc2ccc3c(c2)C(=O)c2ccccc2C3=O)s1 | inactive | 43.2% | 50.9% | inactive | 0 | inactive
11 | Cc1ccc(CN2CC34C=CC(C)(O3)C(C(=O)O)C4C2=O)cc1 (stereo not given) | inactive | 60.3% | 87.8% | inactive | 33.4 | inactive
12 | O=C(COC(=O)/C=C/c1ccc(Cl)cc1)Nc1ccc2c(c1)OCCO2 | inactive | 40.2% | 59.5% | inactive | 162 | inactive
13 | Cc1cc(-c2n[nH]c(=S)n2/N=C/C(Cl)=C/c2ccccc2)n[nH]1 | inactive | 33.9% | 78.7% | inactive | 229 | inactive
14 | O=C(O)c1cccc(NCc2ccccc2)c1 | inactive | 65.9% | 86.9% | inactive | 38.8 | inactive
15 | COc1ccc(-c2csc(NC(=S)NC(=O)c3cccs3)n2)cc1OC | inactive | 36.6% | 78.1% | inactive | 176 | inactive
16 | Cn1c(=O)n(Cc2ccc(F)cc2)c(=O)c2c1nc1n2CCN1Cc1ccco1 | inactive | 31.2% | 68.1% | inactive | 164 | inactive
17 | O=C(C1CCCO1)N1CCN(C(=S)Nc2ccccc2C(F)(F)F)CC1 (stereo not given) | inactive | 53.3% | 64.3% | inactive | 208 | inactive
18 | O=C(O)CC/C(=C\c1ccccc1[N+](=O)[O-])c1nc2ccccc2s1 | inactive | 30.2% | 81.6% | inactive | 248 | inactive
19 | CC(=O)Nc1ccc(N2C(=O)c3ccc(C(=O)Nc4nnc(SCc5ccc(F)cc5)s4)cc3C2=O)cc1 | inactive | 43.1% | 92.1% | inactive | 253 | inactive
20 | O=C(COc1cc(Cl)ccc1Cl)Nc1nnc(CC(=O)N2CCOCC2)s1 | inactive | 90.6% | 152% | inactive | 178 | inactive

Row | Compound | outcome [1] | fluorescence, percent of control (lower = inhibition) [2] | GTP binding, percent of control [3] | outcome [4] | GTP binding signal, raw median fluorescence (lower = inhibition) (MCF (arbitrary fluorescence units)) [5] | outcome [6]
21 | N#Cc1ccc(OCc2ccc(C(=O)O)o2)cc1 | inactive | 63.6% | 87.2% | inactive | 37.7 | inactive
22 | Cc1ccc(-n2c3nc(=O)[nH]c(=O)c-3cc3cc([N+](=O)[O-])ccc32)cc1 | inactive | 34.4% | 71% | inactive | 103 | inactive
23 | CC1(C)Cc2c(sc3c2C2=NCCN2C=N3)CS1 | inactive | 38.3% | 86.3% | inactive | 280 | inactive
24 | Nc1nonc1-c1nc2ccccc2n1CC(=O)N/N=C/c1ccc(-c2ccccc2C(=O)O)o1 | inactive | 30.6% | 68.4% | inactive | 133 | inactive
25 | O=C(O)C1CCCN1C(=O)OCc1ccccc1 (stereo not given) | inactive | 108% | 188% | inactive | 235 | inactive
26 | Cc1nn(Cc2ccccc2)c(C)c1NC(=O)CSc1nc2c(c(C(F)(F)F)n1)CCc1ccccc1-2 | inactive | 33.3% | 73.5% | inactive | 175 | inactive
27 | CCOc1nnc(C)c2c(C)n(-c3cccc(Cl)c3)nc12 | inactive | 155% | 168% | inactive | 312 | inactive
28 | Cc1cc(C(=O)NNC(=S)NC(C)c2ccccc2)c2ccccc2n1 (stereo not given) | inactive | 95.6% | 177% | inactive | 197 | inactive
29 | O=C(O)COc1ccccc1/C=N/Nc1ccc(S(=O)(=O)Nc2ccc(Cl)cc2)cc1[N+](=O)[O-] | inactive | 28.1% | 79.9% | inactive | 174 | inactive
30 | O=c1c2c(-c3ccccc3)csc2nc2c3ccccc3c(NCCN3CCOCC3)nn12 | inactive | 32.1% | 66.4% | inactive | 168 | inactive
31 | CCOc1ccccc1NC(=O)CSc1ccc2nnc(-c3cccnc3)n2n1 | inactive | 29.2% | 65.1% | inactive | 136 | inactive
32 | CCOc1ccccc1CNCc1sc(C(=O)O)cc1C | inactive | 59.6% | 79.1% | inactive | 33.1 | inactive
33 | O=C(Nc1ccccc1C(=O)N1CCOCC1)C1CCC(=O)N1C1CCCC1 (stereo not given) | inactive | 51.3% | 62.7% | inactive | 210 | inactive
34 | O=C(Nc1cc(S(=O)(=O)Nc2ccccc2Cl)ccc1O)c1sc2cc(Cl)ccc2c1Cl | inactive | 35.5% | 81.2% | inactive | 248 | inactive
35 | NC(=O)c1c(NC(=O)c2cnccn2)sc2c1CCCC2 | inactive | 94.1% | 134% | inactive | 217 | inactive
36 | N#C/C(=C\c1ccncc1)c1nc2ccccc2[nH]1 | inactive | 31% | 81.6% | inactive | 273 | inactive
37 | COc1cc(/C=N/NC(=O)CN(Cc2ccco2)S(=O)(=O)c2ccccc2)ccc1O | inactive | 32.8% | 46.1% | inactive | 104 | inactive
38 | N#Cc1c(Nc2ccccc2)c(/C=N/N=C/c2ccccc2)c[nH]c1=O | inactive | 35.5% | 81.7% | inactive | 211 | inactive
39 | COc1cc(/C=N/Nc2nc(C)nc3c2cnn3-c2ccccc2)ccc1O | inactive | 87.1% | 128% | inactive | 241 | inactive
40 | CCOC(=O)c1c2c3c(c(Cl)ccc3[nH]c1=O)C(=O)c1ccccc1-2 | inactive | 19.1% | 46.2% | inactive | 103 | inactive

Row | Compound | outcome [1] | fluorescence, percent of control (lower = inhibition) [2] | GTP binding, percent of control [3] | outcome [4] | GTP binding signal, raw median fluorescence (lower = inhibition) (MCF (arbitrary fluorescence units)) [5] | outcome [6]
41 | Cc1nc2ccccn2c1-c1csc(Nc2cccc(O)c2)n1 | inactive | 35.4% | 80.4% | inactive | 216 | inactive
42 | O=C(O)C1=C[C@H](c2ccc(C(F)(F)F)cc2)C[C@H](OCc2ccc(CO)cc2)O1 | inactive | 30.2% | 87.2% | inactive | 246 | inactive
43 | COc1ccc([N+](=O)[O-])cc1NC(=S)NC(NC(=O)Cc1ccc(OC)c(OC)c1)C(Cl)(Cl)Cl (stereo not given) | inactive | 75.7% | 139% | inactive | 151 | inactive
44 | Cc1nc2ncccn2c1-c1csc(Nc2ccc(O)cc2)n1 | inactive | 20.9% | 46.8% | inactive | 106 | inactive
45 | Cc1cccc(CSCc2ccc(C(=O)O)o2)c1 | inactive | 58.1% | 86.9% | inactive | 28.5 | inactive
46 | Cc1ccccc1OCCn1cc(C(=O)O)c2cccc(C)c21 | inactive | 53.7% | 200% | inactive | 53.4 | inactive
47 | COc1cc2[nH]c(=S)nc(NCC3CCCO3)c2cc1OC (stereo not given) | inactive | 59.4% | 152% | inactive | 177 | inactive
48 | Cc1nc2ccc(-c3nc4ccc(N)cc4[nH]3)cc2[nH]1 | inactive | 35.3% | 79.9% | inactive | 210 | inactive
49 | CCCCOC(=O)c1cccnc1SCCc1ccccc1 | inactive | 48.2% | 125% | inactive | 69.8 | inactive
50 | Cc1ccc(CSc2ncccc2C(=O)O)cc1 | inactive | 67.9% | 199% | inactive | 284 | inactive
51 | CCOc1ccc(CCNc2ccc3nnc(-c4ccccc4)n3n2)cc1OCC | inactive | 40.9% | 54.2% | inactive | 141 | inactive
52 | O=C(C#Cc1ccc(-c2ccccc2)cc1)c1ccc([N+](=O)[O-])cc1 | inactive | 44.5% | 196% | inactive | 51.8 | inactive
53 | CCCCCCn1nc(C(=O)OCC(=O)c2c(N)n(C)c(=O)n(C)c2=O)c2ccccc2c1=O | inactive | 36% | 80.1% | inactive | 203 | inactive
54 | N#C/C(=C/c1ccc(O)c([N+](=O)[O-])c1)C(=O)Nc1ccccc1 | inactive | 31.5% | 77.4% | inactive | 193 | inactive
55 | O=c1/c(=C/c2ccc(CNS(=O)(=O)c3ccccc3)o2)sc2n1CCN=2 | inactive | 29% | 63.2% | inactive | 119 | inactive
56 | CCc1nnc2c(N(C)C)nc3ccccc3n12 | inactive | 34.8% | 76.3% | inactive | 168 | inactive
57 | O=C(Cn1cnc2cc([N+](=O)[O-])ccc2c1=O)NCCc1ccc(Cl)cc1 | inactive | 36.8% | 85.2% | inactive | 244 | inactive
58 | COc1ccc(CNc2nc3ccccc3n2Cc2ccc(C)cc2)cc1OC | inactive | 73% | 73.9% | inactive | 343 | inactive
59 | COc1ccc(C2=Nn3c(nnc3-c3ccccn3)SC2)cc1OC | inactive | 34% | 44.4% | inactive | 112 | inactive
60 | O=c1c2ccc([N+](=O)[O-])cc2ncn1Cc1ccccc1C(F)(F)F | inactive | 34.8% | 72.7% | inactive | 141 | inactive
